# Reference: PubChem BioAssay (NCATS)
# Values without a mark were called inactive. Inconclusive results are not listed. Active and inactive are the calls of the source. Unless noted, calls follow the shape of the dose curve; as a rule, active = well fitted curve in the direction sought with a large enough effect; inconclusive = small, poorly fitted or top-dose-only effect, or another doubt; inactive = no such curve, though single readings can be large; an effect the other way counts as inactive or inconclusive.
# Key:
# [1] = molecular target: Lysosomal acid glucosylceramidase (Homo sapiens) (UniProt P04062); experiment: Glucocerebrosidase-p2 (AID 348; in the data active = potency below about 10 µM; also: potency is read from the fitted curve at half-maximal effect); conditions: purified GBA, blue fluorogenic substrate, 40 min
# Lysosomal acid glucosylceramidase (Homo sapiens), sequence (P04062 whole entry, looked up): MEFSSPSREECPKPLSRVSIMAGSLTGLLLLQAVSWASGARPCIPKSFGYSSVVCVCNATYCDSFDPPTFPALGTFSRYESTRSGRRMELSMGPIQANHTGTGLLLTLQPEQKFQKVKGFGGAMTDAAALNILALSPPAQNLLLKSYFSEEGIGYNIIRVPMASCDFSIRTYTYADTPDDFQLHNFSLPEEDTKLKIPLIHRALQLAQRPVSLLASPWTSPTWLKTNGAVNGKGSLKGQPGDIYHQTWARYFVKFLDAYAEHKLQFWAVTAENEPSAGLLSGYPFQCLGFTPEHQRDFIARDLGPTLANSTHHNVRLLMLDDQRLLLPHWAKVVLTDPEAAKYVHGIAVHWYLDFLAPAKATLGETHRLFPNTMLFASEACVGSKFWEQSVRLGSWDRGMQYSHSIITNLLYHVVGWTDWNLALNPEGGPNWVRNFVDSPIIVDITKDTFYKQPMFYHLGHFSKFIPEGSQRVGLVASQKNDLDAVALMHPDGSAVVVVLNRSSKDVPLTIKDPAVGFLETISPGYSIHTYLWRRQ
# In short: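 Normal human glucocerebrosidase (0.2 nM) with blue fluorogenic substrate (80 uM final) in citrate/phosphate pH 5.9 with 10mM sodium taurocholate, 0.01% tween-20; 40 min RT, NaOH/glycine stop; fluorescence Ex 365/Em 440; AC50 from a titration from 0.6 nM upwards.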
# [2] = AP1 Signaling Pathway (AID 357; active = well fitted curve in either direction with a large enough effect, not every such curve was filed as active;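 also: ME-180 reporter cells stimulated with EGF at its EC50 level; % is scaled to controls: 0 for no effect and ±100 for the full control effect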); conditions: ME-180 AP-1-bla reporter, EGF-induced, beta-lactamase ratio, 5 h; at 7.69 µM (top of the series) unless noted
# In short: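 Cells are seeded overnight, exposed to compound titrations and an EC50 level of EGF for 5 hours at 37 °C, then loaded with CCF4 dye for 2.5 hours. Beta-lactamase activity under the AP-1 element is read as a blue/green ratio.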
# [3] = molecular target: Cytochrome P450 1A2 (Homo sapiens) (UniProt P05177); experiment: p450-cyp1a2 (AID 410; calls by dose curve; also: potency is read from the fitted curve at half-maximal effect;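 as to activity change, negative = inhibition: -100% = full effect of reference inhibitor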); conditions: recombinant CYP1A2, luciferin-ME demethylation, luminescence; series mostly up to 57 µM
# Cytochrome P450 1A2 (Homo sapiens), sequence (P05177 whole entry, looked up): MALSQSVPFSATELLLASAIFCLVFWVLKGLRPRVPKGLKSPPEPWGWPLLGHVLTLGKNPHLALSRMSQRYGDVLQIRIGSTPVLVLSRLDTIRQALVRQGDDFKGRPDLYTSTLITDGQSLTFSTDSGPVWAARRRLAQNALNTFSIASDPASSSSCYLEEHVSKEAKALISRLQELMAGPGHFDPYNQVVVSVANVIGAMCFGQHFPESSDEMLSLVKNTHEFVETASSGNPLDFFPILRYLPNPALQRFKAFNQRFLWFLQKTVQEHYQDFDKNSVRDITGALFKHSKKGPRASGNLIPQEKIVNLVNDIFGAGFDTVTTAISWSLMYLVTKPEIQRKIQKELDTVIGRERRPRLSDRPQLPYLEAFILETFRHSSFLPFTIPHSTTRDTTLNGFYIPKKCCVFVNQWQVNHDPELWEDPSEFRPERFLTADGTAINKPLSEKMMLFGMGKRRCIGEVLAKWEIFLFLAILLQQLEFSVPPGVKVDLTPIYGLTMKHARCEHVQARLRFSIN
# In short: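 Read-out is luminescence from luciferin produced by CYP1A2 demethylation of Luciferin-ME (100uM, at Km). Detection reagent stopped the 60 min NADPH-dependent reaction; signals were normalized to 57 uM furafylline.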
# [4] = NFAT Signaling Pathway (AID 444; active = well fitted curve in either direction with a large enough effect, not every such curve was filed as active;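 also: carbachol stimulus at about its EC50 of 1 µM final; % is scaled to controls: 0 for no effect and ±100 for the full control effect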); conditions: Jurkat NFAT-bla M1, carbachol, beta-lactamase ratio, 5 h; at 7.69 µM (top of the series) unless noted
# In short: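 Read-out: CCF4 FRET ratio (460 nm/530 nm) after 1 h RT dye loading, used for %activity and AC50 from titration series. Cells: Jurkat NFAT-β-lactamase/M1 line, treated with compound plus 1 uM carbachol for 5 h, 37 °C.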
# [5] = Stat Signaling Pathway (AID 446; active = well fitted curve in either direction with a large enough effect, not every such curve was filed as active;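 also: ME-180 cervical cancer cells given 40 pM IL-6 alongside compound; SIE-controlled beta-lactamase reporter measured as 460/530 nm FRET emission ratio; % is scaled to controls: 0 for no effect and ±100 for the full control effect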); conditions: ME-180 SIE beta-lactamase reporter, IL-6 stimulated, 5 h; at 7.69 µM (top of the series) unless noted
# In short: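 Emission at 460 and 530 nm (excitation 405 nm) reports SIE-controlled beta-lactamase in ME-180 cells. Cells received compound with 40 pM IL-6 for 5 hrs at 37 C; data scaled between 300 pM IL-6 and 125 nM JAK-inhibitor controls.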
# [6] = molecular target: Glucocorticoid receptor (Homo sapiens) (UniProt P04150); experiment: GR-EFC Redistribution (AID 451; calls by dose curve; also: potency is read from the fitted curve at half-maximal effect); conditions: CHO-K1 GR-EFC translocation, beta-gal luminescence, 2 h
# Glucocorticoid receptor (Homo sapiens), sequence (P04150 whole entry, looked up, the tested form may be a part): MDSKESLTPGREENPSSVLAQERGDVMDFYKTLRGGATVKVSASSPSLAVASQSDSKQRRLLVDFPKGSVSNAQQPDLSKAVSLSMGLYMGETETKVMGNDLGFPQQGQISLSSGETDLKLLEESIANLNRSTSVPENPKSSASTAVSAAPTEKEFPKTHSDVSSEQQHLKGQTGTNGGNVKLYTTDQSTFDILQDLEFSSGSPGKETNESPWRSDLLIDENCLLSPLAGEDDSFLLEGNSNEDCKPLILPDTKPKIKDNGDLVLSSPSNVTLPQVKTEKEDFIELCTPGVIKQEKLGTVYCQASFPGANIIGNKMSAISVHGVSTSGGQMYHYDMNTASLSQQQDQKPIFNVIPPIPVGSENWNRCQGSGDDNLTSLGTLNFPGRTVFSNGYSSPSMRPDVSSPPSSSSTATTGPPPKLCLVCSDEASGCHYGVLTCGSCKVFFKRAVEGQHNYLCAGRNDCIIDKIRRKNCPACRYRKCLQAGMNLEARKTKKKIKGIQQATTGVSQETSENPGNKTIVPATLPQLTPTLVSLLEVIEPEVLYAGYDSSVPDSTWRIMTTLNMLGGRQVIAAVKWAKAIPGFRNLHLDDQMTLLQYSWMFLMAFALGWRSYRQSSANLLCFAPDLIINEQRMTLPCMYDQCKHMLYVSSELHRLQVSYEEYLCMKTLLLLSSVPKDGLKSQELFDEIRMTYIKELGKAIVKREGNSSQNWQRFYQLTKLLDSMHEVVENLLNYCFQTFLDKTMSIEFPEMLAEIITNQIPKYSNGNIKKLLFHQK
# In short: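 Translocation of GR-ED fusion to nuclear EA restores b-gal, read by luminescence after 1 h room-temperature detection. Engineered CHO-K1 biosensor cells, 1,000/well, exposed 2 h at 37 C to titrations up to 46 uM final.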
# [7] = molecular target: Mitogen-activated protein kinase 10 (Mus musculus) (UniProt Q61831); experiment: JNK3 AlphaScreen Assay (AID 530; active = well fitted curve in either direction with a large enough effect, not every such curve was filed as active;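 also: kinase came from lysate of stimulated human HepG2 cells; signal reports phosphorylation of biotinylated GST-cJun 1-79 at Ser73 with 10 µM ATP; % is scaled to controls: 0 for no effect and ±100 for the full control effect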); conditions: JNK3 lysate, c-Jun phosphorylation; series mostly up to 57.1 µM
# In short: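 Kinase buffer: 20 mM Tris-HCl pH 7.6, 10 mM MgCl2, 1 mM DTT, 0.1 mM Na3VO4, 0.01% Tween-20; ATP 10 uM. Substrate biotin-GST-cJun(1-79), enzyme from activated HepG2 lysates. Detection by Ser73 phospho-antibody AlphaScreen.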
# [8] = molecular target: 3',5'-cyclic-AMP phosphodiesterase 4B (Homo sapiens) (UniProt Q07343); experiment: qHTS Assay for Inhibitors of PDE-IV (AID 607; active = well fitted activation curve with a large enough effect in the main read-out, with a control signal flat, not every such curve was filed as active; also: % of control where 0% means no effect); conditions: HEK293 ACTOne CNG channel cells, membrane potential fluorescence; series mostly up to 22.9 µM
# 3',5'-cyclic-AMP phosphodiesterase 4B (Homo sapiens), sequence (Q07343 whole entry, looked up): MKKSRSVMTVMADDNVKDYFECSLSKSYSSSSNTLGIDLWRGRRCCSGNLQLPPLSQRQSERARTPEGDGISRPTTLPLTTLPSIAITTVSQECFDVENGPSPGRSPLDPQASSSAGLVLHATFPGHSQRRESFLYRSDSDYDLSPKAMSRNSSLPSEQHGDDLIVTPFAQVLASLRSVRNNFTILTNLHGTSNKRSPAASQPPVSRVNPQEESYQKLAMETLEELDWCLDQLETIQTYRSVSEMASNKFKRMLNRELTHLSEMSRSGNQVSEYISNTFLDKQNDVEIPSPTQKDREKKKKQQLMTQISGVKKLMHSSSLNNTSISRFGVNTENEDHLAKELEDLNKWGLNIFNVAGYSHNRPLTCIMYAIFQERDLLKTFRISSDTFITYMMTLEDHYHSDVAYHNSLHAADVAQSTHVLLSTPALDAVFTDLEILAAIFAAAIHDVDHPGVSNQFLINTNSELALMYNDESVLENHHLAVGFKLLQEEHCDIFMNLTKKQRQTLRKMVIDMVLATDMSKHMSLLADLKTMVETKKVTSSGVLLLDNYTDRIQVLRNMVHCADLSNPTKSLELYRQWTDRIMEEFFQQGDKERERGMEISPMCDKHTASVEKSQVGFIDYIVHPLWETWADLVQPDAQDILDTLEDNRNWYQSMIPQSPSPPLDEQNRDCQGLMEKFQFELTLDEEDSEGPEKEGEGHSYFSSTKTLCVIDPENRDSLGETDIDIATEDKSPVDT
# In short: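 The readout is membrane depolarisation from a cAMP-sensing CNG channel, detected with a potential dye at ex 535/em 590. Cells were HEK293-derived (endogenous PDE-IV) at 1000 cells/well, titrated up to 22.9 uM final.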
# [9] = molecular target: Cytochrome P450 3A4 (Homo sapiens) (UniProt P08684); experiment: qHTS Assay for Activators of Cytochrome P450 3A4 (AID 885); conditions: recombinant CYP3A4, Luciferin-PPXE luminescence, 60 min; series mostly up to 57.1 µM; also: nearly all actives have a fitted effect of over 65% in size
# Cytochrome P450 3A4 (Homo sapiens), sequence (P08684 whole entry, looked up): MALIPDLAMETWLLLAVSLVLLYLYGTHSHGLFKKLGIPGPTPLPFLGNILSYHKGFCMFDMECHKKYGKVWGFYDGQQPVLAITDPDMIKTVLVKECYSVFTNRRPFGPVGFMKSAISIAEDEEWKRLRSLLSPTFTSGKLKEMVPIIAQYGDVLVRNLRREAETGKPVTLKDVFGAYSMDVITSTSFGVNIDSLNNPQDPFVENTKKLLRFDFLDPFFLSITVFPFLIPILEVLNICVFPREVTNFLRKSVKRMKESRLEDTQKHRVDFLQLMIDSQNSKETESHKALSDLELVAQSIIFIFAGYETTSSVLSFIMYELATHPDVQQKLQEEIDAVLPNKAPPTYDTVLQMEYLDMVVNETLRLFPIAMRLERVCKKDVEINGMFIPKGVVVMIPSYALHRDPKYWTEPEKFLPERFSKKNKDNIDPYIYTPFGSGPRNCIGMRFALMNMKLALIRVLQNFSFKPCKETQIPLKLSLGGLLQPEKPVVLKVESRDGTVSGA
# In short: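 Activators are scored by enhanced luminescence from CYP3A4 conversion of luciferin-PPXE (25uM, equal to KM) to luciferin, after 60 min at RT with an NADPH-regenerating system.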
# [10] = molecular target: Dual specificity protein kinase CLK4 (Homo sapiens) (UniProt Q9HAZ1); experiment: qHTS Assay for Inhibitors of CDC-like Kinase 4 (ADP-FP Assay) (AID 1795); conditions: Transcreener ADP fluorescence polarization; series mostly up to 50 µM; also: % is scaled to controls: 0 for no effect and ±100 for the full control effect; nearly all actives have a fitted effect of over 60% in size
# Dual specificity protein kinase CLK4 (Homo sapiens), sequence (Q9HAZ1 whole entry, looked up): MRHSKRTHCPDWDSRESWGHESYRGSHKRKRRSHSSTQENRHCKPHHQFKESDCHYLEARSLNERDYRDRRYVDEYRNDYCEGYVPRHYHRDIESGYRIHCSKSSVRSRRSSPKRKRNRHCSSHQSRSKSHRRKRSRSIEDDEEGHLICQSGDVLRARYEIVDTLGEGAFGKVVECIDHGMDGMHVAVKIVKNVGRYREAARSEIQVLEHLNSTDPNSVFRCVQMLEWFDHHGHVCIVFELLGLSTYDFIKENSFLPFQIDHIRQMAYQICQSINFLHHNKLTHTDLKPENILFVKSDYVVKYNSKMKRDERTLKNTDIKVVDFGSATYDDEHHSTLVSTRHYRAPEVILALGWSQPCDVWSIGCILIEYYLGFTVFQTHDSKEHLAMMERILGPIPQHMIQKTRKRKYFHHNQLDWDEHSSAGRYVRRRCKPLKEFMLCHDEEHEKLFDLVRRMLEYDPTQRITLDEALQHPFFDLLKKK
# In short: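 Recombinant human Clk4 (6.25 nM) phosphorylated RS repeat peptide (100 uM) with 1 uM ATP in Tris pH 7.5/MgCl2/EGTA/DTT/Triton buffer for one hour. ADP was quantified by Transcreener competitive fluorescence polarization against an ADP calibration curve.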
# [11] = molecular target: Ubiquitin carboxyl-terminal hydrolase 1 (Homo sapiens) (UniProt O94782); experiment: Inhibitors of USP1/UAF1: Pilot qHTS (AID 504865); conditions: purified USP1/UAF1, Ub-rhodamine cleavage fluorescence; series mostly up to 54.9 µM;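 also: rhodamine fluorescence freed from ubiquitin-rhodamine substrate followed over time; top concentration of the series differs between compounds; % is scaled to controls: 0 for no effect and ±100 for the full control effect; nearly all actives have a fitted effect of over 35% in size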
# Ubiquitin carboxyl-terminal hydrolase 1 (Homo sapiens), sequence (O94782 whole entry, looked up): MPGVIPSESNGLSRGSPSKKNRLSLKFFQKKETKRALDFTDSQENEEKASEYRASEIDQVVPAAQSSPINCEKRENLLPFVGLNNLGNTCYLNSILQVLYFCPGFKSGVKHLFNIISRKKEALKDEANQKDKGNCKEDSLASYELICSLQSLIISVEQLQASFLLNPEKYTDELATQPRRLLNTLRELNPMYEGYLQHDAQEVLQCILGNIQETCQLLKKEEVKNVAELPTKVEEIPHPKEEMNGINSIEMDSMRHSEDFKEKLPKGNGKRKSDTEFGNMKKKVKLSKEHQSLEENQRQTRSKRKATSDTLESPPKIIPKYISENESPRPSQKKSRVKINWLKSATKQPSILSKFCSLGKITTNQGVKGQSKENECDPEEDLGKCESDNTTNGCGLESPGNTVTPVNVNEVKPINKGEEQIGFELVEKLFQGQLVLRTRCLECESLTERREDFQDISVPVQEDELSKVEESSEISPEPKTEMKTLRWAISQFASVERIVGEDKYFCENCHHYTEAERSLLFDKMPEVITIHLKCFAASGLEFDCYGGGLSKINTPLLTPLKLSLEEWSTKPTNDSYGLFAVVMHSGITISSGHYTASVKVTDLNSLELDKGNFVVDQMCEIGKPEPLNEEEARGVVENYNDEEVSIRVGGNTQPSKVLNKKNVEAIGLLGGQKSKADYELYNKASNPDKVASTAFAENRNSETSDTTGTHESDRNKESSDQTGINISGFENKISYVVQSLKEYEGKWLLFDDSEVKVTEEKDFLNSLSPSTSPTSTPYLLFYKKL
# In short: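 USP1/UAF1 complex (1nM) preincubated with compound 15 min at room temperature, then Ub-Rho substrate (150nM final) added. Fluorescence read kinetically at 480/540 nm, 6 reads every 60 seconds. Buffer: 50mM HEPES pH 7.8, 0.5mM EDTA, 0.1 mg/ml BSA, 1mM TCEP, 0.01% Tween-20.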
# [12] = Primary qHTS for small molecule stabilizers of the endoplasmic reticulum resident proteome: Secreted ER Calcium Modulated Protein (SERCaMP) assay (AID 1508630); conditions: SH-SY5Y GLuc-SERCaMP (Gaussia luciferase released on ER calcium loss) secretion, thapsigargin, luminescence; series mostly up to 38.4 µM; also: % is scaled to controls: 0 for no effect and ±100 for the full control effect
# In short: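 The SH-SY5Y reporter protocol was run at 3 concentrations up to 38.3 uM (primary) or 11 concentrations (follow-up): 16 h compound, 100 nM thapsigargin for 4 h, then extracellular luciferase luminescence.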
# [13] = molecular target: Glucocorticoid receptor (Homo sapiens) (UniProt P04150); experiment: GR-GFP Redistribution (AID 450;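 active = compounds whose dose series gives a full or clear partial fitted curve of increased nuclear translocation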; also: potency is read from the fitted curve at half-maximal effect); conditions: U2OS GR-GFP nuclear translocation, laser cytometry, 2 h
# [14] = molecular target: Cytochrome P450 3A4 (Homo sapiens) (UniProt P08684); experiment: qHTS Assay for Inhibitors and Substrates of Cytochrome P450 3A4 (AID 884); conditions: recombinant CYP3A4, Luciferin-PPXE luminescence; series mostly up to 57.1 µM; also: potency is read from the fitted curve at half-maximal effect; nearly all actives have a fitted effect of over 50% in size
# In short: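 Luminescent readout of luciferin produced by CYP3A4 (20 nM) dealkylation of Luciferin-PPXE, 25 uM (its KM). NADPH-driven reaction ran 60 min at RT after 10 min compound preincubation; data scaled to 57 uM ketoconazole as 100% inhibition.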
# [15] = molecular target: Cytochrome P450 2C19 (Homo sapiens) (UniProt P33261); experiment: qHTS Assay for Inhibitors and Substrates of Cytochrome P450 2C19 (AID 899); conditions: recombinant CYP2C19, luciferin-H EGE luminescence; series mostly up to 57.1 µM; also: potency is read from the fitted curve at half-maximal effect; nearly all actives have a fitted effect of over 60% in size
# Cytochrome P450 2C19 (Homo sapiens), sequence (P33261 whole entry, looked up): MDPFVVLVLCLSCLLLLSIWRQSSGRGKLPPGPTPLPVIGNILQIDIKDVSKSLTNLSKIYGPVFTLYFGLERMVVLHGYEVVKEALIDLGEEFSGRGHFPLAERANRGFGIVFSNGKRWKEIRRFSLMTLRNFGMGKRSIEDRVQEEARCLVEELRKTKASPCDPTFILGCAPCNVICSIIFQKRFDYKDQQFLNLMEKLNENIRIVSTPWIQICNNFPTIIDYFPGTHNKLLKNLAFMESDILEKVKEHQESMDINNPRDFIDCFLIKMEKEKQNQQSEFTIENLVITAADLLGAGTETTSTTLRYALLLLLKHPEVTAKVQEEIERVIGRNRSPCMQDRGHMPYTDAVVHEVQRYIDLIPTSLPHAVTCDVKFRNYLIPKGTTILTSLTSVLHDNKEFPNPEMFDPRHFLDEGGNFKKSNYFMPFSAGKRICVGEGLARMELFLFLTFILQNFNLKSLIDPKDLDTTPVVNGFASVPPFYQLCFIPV
# In short: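 Reactions contain 5nM enzyme, 10uM Luciferin-H EGE (KM) and 50mM KPO4; compound preincubates 10 min at 37C, NADPH regeneration starts turnover for 60 min. Luminescence after detection reagent gives activity.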
# [16] = molecular target: Cytochrome P450 2D6 (Homo sapiens) (UniProt P10635); experiment: qHTS Assay for Inhibitors and Substrates of Cytochrome P450 2D6 (AID 891); conditions: recombinant CYP2D6, luciferin-ME EGE luminescence; series mostly up to 57.1 µM; also: potency is read from the fitted curve at half-maximal effect; nearly all actives have a fitted effect of over 60% in size
# In short: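 Luminescent read-out of luciferin formed by 5 nM human CYP2D6 demethylating 30 uM Luciferin-ME EGE (Km level) over 60 min at room temperature after NADPH regeneration addition. Data normalized to full inhibition by 1.43 uM quinidine.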
# [17] = Confirmation and Secondary Assay for Modulators of Hemoglobin Beta Chain Splicing at IVS2 654 locus (AID 910); conditions: HeLa EGFP-654 splicing reporter, GFP fluorescence, 48 h; series mostly up to 38.3 µM;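 also: HeLa cells stably carrying EGFP split by mutant beta-globin IVS2-654 intron; per-well total GFP intensity by laser scanning cytometry after 2-day treatment; % of control where 0% means no effect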
# In short: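 Readout: per-well total peak green fluorescence (488 nm ex, 500–520 nm em) from objects 5–250 µm, reflecting correct splicing of an EGFP-654 reporter. Compounds were applied for 2 days at 37 °C to overnight-plated HeLa EGFP-654 cells; controls were DMSO and 500 nM IVS2-654 PNA.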
# [18] = Confirmation and Secondary Assay for Modulators of Hemoglobin Beta Chain Splicing at IVS2 705 locus (AID 930); conditions: HeLa EGFP-705 splicing reporter, GFP fluorescence, 48 h; series mostly up to 38.3 µM;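 also: HeLa cells stably expressing the EGFP-705 splicing reporter; GFP fluorescence per well restored by corrected splicing of the IVS2-705 intron in EGFP; % of control where 0% means no effect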
# In short: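 Stable HeLa line with EGFP disrupted by mutant beta-globin intron 2 (705). Overnight attachment, then 2 days of compound at 37C, 5% CO2. Signal: peak GFP intensity summed over objects 5-250 µm.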
# [19] = qHTS Assay for Identification of Small Molecule Agonists for Hypoxia Response Element Signaling Pathway (AID 914; active = well fitted activation curve with a large enough effect in the signal ratio, with a control signal flat, not every such curve was filed as active; the % refers to the signal ratio; also: potency is read from the fitted curve at half-maximal effect); conditions: ME-180 (cervical carcinoma) HRE-bla reporter, beta-lactamase ratio, CoCl2, 17 h; activation: active compounds read high
# In short: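 Reporter activity (beta-lactamase, CCF4 460nm/530nm ratio) in HRE-bla ME-180 cells is recorded after 17 h compound exposure with EC50 CoCl2 at 37 degrees Celsius. AC50 values come from titration data.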
Compound,Potency [1],"activity change, negative = inhibition [2]",Potency [3],"activity change, negative = inhibition [4]","activity, negative = inhibition [5]",Potency [6],Potency [7],Potency [8],Potency [9],Potency [10],Potency [11],outcome [12],Potency [13],Potency [14],Potency [15],Potency [16],Potency [17],outcome [18],Potency [19]
c1cncc(CNc2cc(-c3ccoc3)ncn2)c1,> 11.4 µM,0.0422%,3.16 µM (active),-10.4%,11.8%,> 46 µM,inactive,inactive,inactive,inactive,inactive,inactive,–,–,–,–,–,–,–
CCNc1ncc2nc(-c3cccs3)c(=O)n(-c3ccccc3)c2n1,> 11.4 µM,-0.879%,1.58 µM (active),-3.13%,–,> 46 µM,inactive,–,–,inactive,–,inactive,> 9.22 µM,–,–,–,–,–,–
COCCn1c(=O)cnc2cnc(N(C)C)nc21,> 11.4 µM,8.38%,–,7.07%,-2.06%,> 46 µM,inactive,inactive,–,inactive,inactive,inactive,> 9.22 µM,–,–,–,–,–,–
COc1ccccc1-c1cncnc1NCc1cccs1,> 11.4 µM,0.247%,3.16 µM (active),-3.21%,-6.68%,> 46 µM,inactive,–,inactive,inactive,inactive,inactive,> 46 µM,0.398 µM (active),2 µM (active),–,–,–,–
COc1ccc(CNc2ccnc(-c3ccccc3OC)n2)c(OC)c1,> 11.4 µM,3.33%,5.01 µM (active),-9.22%,1.07%,> 46 µM,inactive,–,inactive,inactive,–,inactive,> 46 µM,6.31 µM (active),–,3.98 µM (active),–,–,–
FC(F)(F)c1ccccc1-c1cc(NCc2cccs2)ncn1,–,-3.47%,3.98 µM (active),-14.8%,5.97%,> 46 µM,inactive,inactive,–,inactive,inactive,inactive,> 46 µM,–,0.794 µM (active),–,–,–,–
COc1ccc2[nH]cc(CCNc3ccnc(-c4ccccc4C)n3)c2c1,–,-8.02%,0.316 µM (active),8.54%,-1.84%,> 46 µM,inactive,inactive,inactive,inactive,inactive,inactive,> 46 µM,3.16 µM (active),2.51 µM (active),2.51 µM (active),–,–,–
O=c1c(-c2ccc(F)cc2)nc2cncnc2n1C1CC1,> 11.4 µM,-6.77%,0.158 µM (active),2.7%,-6.49%,> 46 µM,inactive,–,–,–,–,inactive,> 9.22 µM,–,–,–,–,–,–
COc1ccc2[nH]cc(CCNc3cc(-c4ccccc4CN(C)C)ncn3)c2c1,–,14.9%,–,-12.7%,6.88%,> 46 µM,–,inactive,–,inactive,inactive,inactive,> 46 µM,–,–,–,–,–,–
CN(C)C(=O)c1ccc(-c2cncnc2NCCN2CCOCC2)cc1,> 11.4 µM,-0.958%,inactive,-6.2%,0.853%,> 46 µM,inactive,–,inactive,–,inactive,inactive,> 46 µM,–,–,–,inactive,inactive,–
Clc1ccccc1-c1nc(NCCN2CCOCC2)c2ccccc2n1,–,16%,12.6 µM (active),-7.69%,-5.23%,> 46 µM,inactive,inactive,inactive,inactive,inactive,inactive,> 46 µM,–,–,–,–,–,3.16 µM (active)
Cc1noc(C)c1-c1cncnc1NC1CC1,> 11.4 µM,12.1%,inactive,0.874%,-18.4%,> 46 µM,inactive,inactive,inactive,–,inactive,inactive,> 46 µM,7.94 µM (active),–,–,inactive,–,–
CN(C)C(=O)c1ccc(-c2ccc3ncnc(Nc4ccccc4)c3c2)cc1,> 11.4 µM,–,15.8 µM (active),–,0.91%,> 46 µM,inactive,inactive,inactive,inactive,inactive,inactive,> 46 µM,–,–,–,–,–,–
CN(C)c1ncc2ncc(=O)n(C)c2n1,> 11.4 µM,-20.1%,6.31 µM (active),0.153%,-5.5%,> 46 µM,inactive,inactive,–,–,–,inactive,> 9.22 µM,–,–,–,–,–,–
